TSHR agonist: TSH receptor (human) agonism; Potency, µM (top dose mostly 57.1 µM), inactives show top-dose activation, most hits filed as activators; hit rate 0.48% among 73,000; AID 926; HEK293-CNG-TSHR cells (CNG channel as cAMP sensor), membrane potential dye, cAMP; active = well fitted activation curve with a large enough effect in the main read-out, with a control signal flat, not every such curve was filed as active; inconclusive = small, poorly fitted or top-dose-only effect, or a change in a side signal; inactive = no such curve, though single readings can be large or run the other way; % of control where 0% means no effect;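 note: the control signal comes from parental cells without the receptor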
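HEK 293 cells stably expressing TSHR and a cAMP-gated CNG channel; parental CNG-only cells as counterscreen. Cells preloaded 60 min with membrane potential dye plus 100 uM RO 20-1724, then compound 30 min; fluorescence read at 590 nm.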
DNA Pol III inh: blocks replication by bacterial DNA polymerase III holoenzyme; reconstituted DNA polymerase III holoenzyme replication, biochemical; AID 603; Potency, µM (highest dose often 57.1 µM), for the others: at the top dose activity change, negative = inhibition; hit rate 0.25% among 71,000; note: % is set by controls: 0 for no effect and ±100 for the full control effect
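Reconstituted *E. coli* holoenzyme (0.35 nM Pol III, 1 nM beta, 154 nM SSB, 2 nM primase) was preincubated with compound for 15 min at RT. Synthesis on 1.4 nM ssM13Gori ran 35 min, then was stopped with PicoGreen/EDTA and read as dsDNA fluorescence.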
Hsp90 Hop PPI: changes Hsp90-Hop TPR2A binding signal, up or down. AlphaScreen TPR2A-His6 binding biotin-Hsp90 C-terminal peptide. Potency, µM (titrated, usually from 57 µM), for the others: at the highest dose activity change, negative = inhibition. hit rate 0.44% among 71,000; active = well fitted curve in either direction with a large enough effect; inconclusive = small, poorly fitted or top-dose-only effect, or another doubt; note: % is set by controls: 0 for no effect and ±100 for the full control effect
HEK293 cAMP ctrl: counter-screen for TSHR agonists: cAMP increase in parental HEK293; parental HEK293 CNG cAMP sensor, membrane potential fluorescence; Potency, µM (doses to about 57.1 µM), without a hit: at the highest dose activation, hits mostly activators; hit rate 2.5% among 73,000; AID 938; note: % of control where 0% means no effect; nearly all actives have a fitted effect of over 55% in size
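Parental HEK 293 cells stably expressing a cAMP-gated CNG channel were loaded with membrane potential dye containing 100 uM RO 20-1724 for 60 min. Compound added for 30 min; depolarization read as fluorescence intensity at 590 nm.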
Tau fil binding: tau filament binding | hit rate 2% among 71,000 | recombinant tau filaments, thioflavin S fluorescence, 15 h; filaments grown with octadecylsulfate alongside compound | Potency, µM (series often up to 57.1 µM), without a hit: at the highest dose activity change, negative = inhibition | P10636 | AID 596;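 note: % is set by controls: 0 for no effect and ±100 for the full control effect; actives lower thioflavin S fluorescence by blocking filaments or displacing dye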
Target sequence (P10636 whole entry, looked up): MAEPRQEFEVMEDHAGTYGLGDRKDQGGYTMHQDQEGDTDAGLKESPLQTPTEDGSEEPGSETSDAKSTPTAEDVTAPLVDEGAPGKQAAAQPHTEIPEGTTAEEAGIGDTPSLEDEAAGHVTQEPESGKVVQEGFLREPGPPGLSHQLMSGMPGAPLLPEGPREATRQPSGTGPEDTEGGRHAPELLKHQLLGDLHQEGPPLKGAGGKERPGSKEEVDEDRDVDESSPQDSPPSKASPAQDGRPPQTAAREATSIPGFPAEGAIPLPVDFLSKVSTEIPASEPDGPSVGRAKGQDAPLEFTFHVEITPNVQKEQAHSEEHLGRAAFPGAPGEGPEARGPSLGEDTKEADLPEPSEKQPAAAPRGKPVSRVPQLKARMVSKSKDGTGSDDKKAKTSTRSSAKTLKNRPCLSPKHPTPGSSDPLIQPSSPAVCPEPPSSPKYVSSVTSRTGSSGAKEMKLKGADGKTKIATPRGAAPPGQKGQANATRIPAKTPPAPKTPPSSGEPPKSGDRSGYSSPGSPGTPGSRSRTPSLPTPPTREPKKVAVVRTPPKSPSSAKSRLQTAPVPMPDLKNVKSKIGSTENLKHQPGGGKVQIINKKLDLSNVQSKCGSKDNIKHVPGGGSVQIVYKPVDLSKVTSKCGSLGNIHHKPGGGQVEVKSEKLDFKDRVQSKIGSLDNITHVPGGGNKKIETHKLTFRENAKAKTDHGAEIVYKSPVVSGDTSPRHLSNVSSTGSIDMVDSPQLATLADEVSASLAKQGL
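Assay mix: 1 uM His-tagged tau, 30 uM sodium octadecylsulfate, thioflavine S dye in HEPES/NaCl/DTT buffer. Compound is added prior to the inducer. Fluorescence after 15 h at 37 C.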
The depositor's hits bear a star; ? = inconclusive; nt = no result given; [ ] = remark or other dose. An excerpt weighted towards active compounds, which were near 5.1% of everything screened. Unless noted, calls come from the whole dose curve; as a rule, active = well fitted curve in the direction sought with a large enough effect; inconclusive = small, poorly fitted or top-dose-only effect, or another doubt; inactive = no such curve, though single readings can be large; an effect the other way counts as inactive or inconclusive. Potency is the fitted concentration of half-maximal effect.

SMILES	TSHR agonist	DNA Pol III inh	Hsp90 Hop PPI	HEK293 cAMP ctrl	Tau fil binding
O=C(CSc1nc2ccccc2o1)Nc1nc2ccccc2s1	?	7%	-2%	?	75%
CCOC(C)=O	6%	-1%	0%	-2%	-1%
CCOC(OCC)P(=O)(O)CCCNCc1ccc(Cl)c(Cl)c1	-7%	-2%	-1%	0%	?
Cc1cc(N2CCOCC2)nc2ccc(Cc3ccc4nc(N5CCOCC5)cc(C)c4c3)cc12	4%[11.4 µM]	13%[11.4 µM]	9%[11 µM]	4%[11.4 µM]	5%[11.4 µM]
O=C(COc1ccccc1)Nc1nc(-c2cccs2)cs1	?	9%	7%	25µM*	26%
COCCOC(=O)C(C#N)c1nc2ccccc2nc1N1CCN(Cc2ccccc2)CC1 (stereo not drawn)	?	-4%	-7%	-52%	?
Cn1ccc2cc3c(cc21)CCN3C(=O)Nc1cccnc1	-14%	-20%	-13%	-12%	32µM*
Cc1ccc(-c2nnc(-c3ccc4ccccc4c3)o2)cc1	?	-14%[11.4 µM]	0%[11 µM]	?	58%[11.4 µM]
Cc1cc(C)c2nc(-c3ccccn3)cc(C(=O)NCc3ccco3)c2c1	?	-4%	-7%	25µM*	41%
CC(C)c1cccc2nc3c(c([Si](C)(C)C)c12)Cn1c-3cccc1=O	?	-6%	?	13µM*	32µM*
c1ccc(Nc2nc(-c3cccs3)cs2)nc1	-12%	3%	-6%	-19%	2%
Cc1ccc(OCC(=O)Nc2ccc3c(c2)nc(CCN2CCOCC2)n3C)cc1	?	-5%	-11%	25µM*	1%
CCCCOC(=O)C(C#N)c1nc2ccccc2nc1N1CCN(Cc2ccc3c(c2)OCO3)CC1 (stereo not drawn)	?	0%	-9%	-35%	0.4µM*
COCCNc1ncnc2ccc(-c3ccc(C(=O)N(C)C)cc3)cc12	?	-14%	-4%	?	8%
O=C(Nc1nc2ccccc2n1Cc1ccc(Cl)cc1)c1ccco1	?	-5%	-4%	?	139%
CC1CC(C)CN(c2oc(-c3ccco3)nc2C#N)C1 (stereo not drawn)	?	1%	?	16µM*	32%
O=c1[nH]c(=S)[nH]c(-c2ccccc2)c1Cc1c(O)ccc2ccccc12	?	-12%[11.4 µM]	-4%[11 µM]	2.5µM*	8%[11.4 µM]
CCOCCCn1c(=N)c(C(N)=S)cc2c(=O)n3cccc(C)c3nc21	-5%	25µM*	-23%	-10%	159%
N#Cc1nc(N2CCCC2)nc(N2CCCC2)n1	17%[11.4 µM]	0%	-7%	21%	41%
O=C(CSc1nc2ccccc2o1)Nc1nc2c(s1)CCCC2	?	-3%	0%	32µM*	-2%
COc1ccc(C(=O)N2CCC3(CCCN(C(=O)Nc4cccc(F)c4)C3)CC2)cc1	nt	-7%	2%	12%	2%
COc1ccc(Oc2ncc3nc(-c4ccc(OC)cc4)c(=O)n(C4CC4)c3n2)cc1	3%	0%	-7%	13%	15%
O=C(O)C[C@H](S)C(=O)O	2%[11.4 µM]	-5%[11.4 µM]	0%[11 µM]	-5%[11.4 µM]	-4%[11.4 µM]
COc1ccc(CCNC(=O)CC2Nc3ccccc3NC2=O)cc1 (stereo not drawn)	-1%	-6%	-9%	-5%	13µM*
CSc1nc(N)c2ncn([C@@H]3O[C@@H](COP(=O)(O)OP(=O)(O)OP(=O)(O)O)[C@@H](O)[C@H]3O)c2n1	21%	-2%	-7%	10%	0%
CCCCCCN(CCCCCC)C(=O)Cc1c(-c2ccc(Cl)cc2)[nH]c2ccc(Cl)cc12	-1%	0%	-1%	4%	-25%
Nc1ccc(S(=O)(=O)NCc2nccs2)cc1	5%[11.4 µM]	5%[11.4 µM]	1%[11 µM]	0%[11.4 µM]	-4%[11.4 µM]
CCOc1ccc(NCc2nnc(SCC(=O)Nc3cc(C)on3)n2-c2ccc(OC)cc2)cc1	-2%[11.4 µM]	-6%	-23%	0%	16µM*
CCCCC(c1nnnn1C1CCCC1)N1CCN(C2CCCCC2)CC1 (stereo not drawn)	?	-5%	-4%	2.5µM*	17%
CC(=O)OCc1ccc2c(c1)OCO2	-5%	-7%	-4%	13%	14%
